Screens: PubChem, several laboratories
A selection: hits, their analogues and other compounds. The true share with any hit is near 3.7%.
PfHsp90 set2: inhibits growth of yeast expressing Plasmodium falciparum Hsp90; inhibition, % at 9.4 µM; 310,000 tested, 0.32% active; S. cerevisiae expressing PfHsp90, BacTiter-Glo ATP, 48 h; yeast lacking PDR1 and PDR3 efflux regulators;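 active means every replicate shows inhibition above about 80%, whatever the replicate mean, limit read from the data; inconclusive means mean inhibition reaches the set limit but some replicate falls short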;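 further: 0% = DMSO neutral controls and 100% = 20 µM radicicol positive controls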
tim10-1 inh: growth inhibitors of tim10-1 mutant yeast. S. cerevisiae tim10-1 ts strain growth, BacTiter-Glo, 24 h. inhibition, % at 20 µM. 330,000 tested, 2.2% active. AID 463190;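 active means inhibition of at least 40%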;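 further: mutant grown at 25 °C; 0% = DMSO wells with yeast and 100% = wells holding no yeast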
NLRP3 yeast inh: blocks the NALP3 inflammasome reconstituted in yeast; Yeast reconstituted NLRP3/ASC/caspase-1, beta-gal luminescence, 24 h; inhibition, % at 10 µM; 330,000 tested, 0.39% active;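 active means inhibition of 50% or more; inactive means inhibition below 50%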;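 further: plate controls were induced DMSO wells for no effect and uninduced yeast grown without galactose for full effect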
TIM10 inh: growth inhibitors of TIM10 yeast strain. AID 463195. S. cerevisiae TIM10 strain growth, BacTiter-Glo luminescence, 24 h. 330,000 tested, 1.4% active. inhibition, % at 10 µM;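 active means inhibition of 40% or more at the single tested concentration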;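 further: wild-type TIM10 isogenic control strain grown at permissive 25 °C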
tim23-1 inh: tim23-1 yeast growth inhibition; 330,000 tested, 1.3% active; S. cerevisiae tim23-1 growth, BacTiter-Glo luminescence, 24 h; inhibition, % at 20 µM;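 active means growth inhibition of the mutant yeast at or above 50%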;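 further: temperature-sensitive mutant grown at 25 °C; plate controls were DMSO-treated mutant yeast for no effect and medium wells lacking yeast for full effect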
tim10-1 confirm: confirmation of tim10-1 mutant yeast growth inhibitors. shares compounds with tim10-1 inh. S. cerevisiae tim10-1 ts strain growth, BacTiter-Glo, 24 h. inhibition, % at 20 µM. 7,400 tested, 56% active. AID 463213;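 active means inhibition of yeast growth at or above a set limit in either of two repeat tests at 20 µM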;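 further: tim10-1 mutant grown at permissive 25 °C to find synthetic lethal compounds; 0% = DMSO yeast wells and 100% = medium wells without yeast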
* marks the source's active call; other numbers are inactive results.

Results for CCc1ccc(/C=C/C(=O)c2c(C)cc(C)[nH]c2=O)cc1 ?
tim10-1 inh: 44.5*; NLRP3 yeast inh: 16.1; TIM10 inh: 16.3; tim23-1 inh: 32.9; tim10-1 confirm: 37.7*

What do the screens show for `Cc1[nH]c2c(ccc3ccccc32)c1C1C(CCN)C1(C)C` (stereo not given)?
tim10-1 inh: 44.5*; NLRP3 yeast inh: 16.3; TIM10 inh: 29.2; tim23-1 inh: 48.5; tim10-1 confirm: 32.5*

How did COc1cc(/C=C/c2nc3ccccc3s2)cc(OC)c1O do in these assays?
tim10-1 inh: 43.9*; NLRP3 yeast inh: 17.3; TIM10 inh: 32.4; tim23-1 inh: 37.1; tim10-1 confirm: 27.3

What do the screens show for `CCCCOC(=O)c1ccc(NC(=O)CSc2nnnn2C)cc1`?
PfHsp90 set2: 12.3; tim10-1 inh: 10.9; NLRP3 yeast inh: 7.6; TIM10 inh: -3.3; tim23-1 inh: 10.8

What do the screens show for `Cc1ccccc1/C=N/Nc1ccnc2cc(Cl)ccc12`?
PfHsp90 set2: -12.8

How did Cc1ccnc(SCCn2c(N3CC(C)CC(C)C3)nc3c2c(=O)n(C)c(=O)n3C)n1 (stereo not given) do in these assays?
PfHsp90 set2: -14.0; tim10-1 inh: 44.3*; NLRP3 yeast inh: 8.6; TIM10 inh: 27.3; tim23-1 inh: 42.1; tim10-1 confirm: 30.2

What do the screens show for `CCN1CCN(C(=S)Nc2ccc3nc4n(c(=O)c3c2)CCCCC4)CC1`?
PfHsp90 set2: 24.8; tim10-1 inh: 29.7; NLRP3 yeast inh: 4.3; TIM10 inh: 14.1; tim23-1 inh: 21.6

How did COc1cccc(C2/C(=C(/O)c3ccc4c(c3)CC(C)O4)C(=O)C(=O)N2CCCn2ccnc2)c1 (stereo not given) do in these assays?
PfHsp90 set2: 4.1; tim10-1 inh: -10.1; NLRP3 yeast inh: 11.7; TIM10 inh: -4.4; tim23-1 inh: 5.2

What do the screens show for `COc1ccc(CCNc2oc(COc3ccccc3)nc2C#N)cc1`?
PfHsp90 set2: 18.0; tim10-1 inh: 47.0*; NLRP3 yeast inh: 17.9; TIM10 inh: 5.2; tim23-1 inh: 18.8; tim10-1 confirm: 43.2*

Results for Cc1ccn2c(NC(C)(C)C)c(-c3cccs3)nc2c1 ?
PfHsp90 set2: -9.6; tim10-1 inh: 44.3*; NLRP3 yeast inh: 16.3; TIM10 inh: 18.9; tim23-1 inh: 42.2; tim10-1 confirm: 27.2

Results for CCOC(=O)C1CCN(C(=O)CC2(CC(=O)O)CCCC2)CC1 ?
PfHsp90 set2: -10.6; tim10-1 inh: 9.2; NLRP3 yeast inh: 9.5; TIM10 inh: 1.4; tim23-1 inh: -6.6

How did OCCC#Cc1c(-c2ccsc2)sc2ccccc12 do in these assays?
PfHsp90 set2: 2.5; tim10-1 inh: 46.4*; NLRP3 yeast inh: -20.2; TIM10 inh: 2.0; tim23-1 inh: -0.4; tim10-1 confirm: 28.5

Results for N#Cc1c(-c2cccs2)cc(-c2cccnc2)nc1N ?
PfHsp90 set2: -5.6; tim10-1 inh: 42.7*; NLRP3 yeast inh: 1.3; TIM10 inh: 25.6; tim23-1 inh: 36.6; tim10-1 confirm: 28.6

How did C/C(=N/NC(=O)CNC(=O)/C=C/c1ccccc1)c1ccco1 do in these assays?
PfHsp90 set2: -0.6; tim10-1 inh: 10.0; NLRP3 yeast inh: 3.8; TIM10 inh: 16.7; tim23-1 inh: 22.1

Results for N/C(=N\OC(=O)C12CC3CC(CC(C3)C1)C2)c1cccnc1 ?
PfHsp90 set2: 9.5; tim10-1 inh: 35.1; NLRP3 yeast inh: 15.9; TIM10 inh: 33.5; tim23-1 inh: 38.0

Results for CCOc1ccc(-n2ccnc(SCC(=O)NCc3cccc(OC)c3)c2=O)cc1 ?
tim10-1 inh: 43.3*; NLRP3 yeast inh: 4.1; TIM10 inh: 10.3; tim23-1 inh: 19.8; tim10-1 confirm: 10.8

Results for Cc1ccc(C(=O)O/N=C2\CCSc3ccc(C)cc32)cc1 ?
tim10-1 inh: 40.1*; NLRP3 yeast inh: -7.0; TIM10 inh: 29.2; tim23-1 inh: 37.2; tim10-1 confirm: 32.8*

Results for COCCn1c(=NC(=O)c2cc(-c3cccs3)nc3ccccc23)sc2cc(S(N)(=O)=O)ccc21 ?
PfHsp90 set2: -7.3; tim10-1 inh: 40.0; NLRP3 yeast inh: 1.8; TIM10 inh: 14.5; tim23-1 inh: 24.3; tim10-1 confirm: 29.9*

Results for O=[N+]([O-])c1ccccc1NCCNc1ncc(C(F)(F)F)cc1Cl ?
PfHsp90 set2: 2.6; tim10-1 inh: 18.2; NLRP3 yeast inh: 18.2; TIM10 inh: 7.1; tim23-1 inh: -0.7

How did CC(=O)NC(c1cc(F)c2cccnc2c1O)C1CC1 (stereo not given) do in these assays?
tim10-1 inh: 25.4; NLRP3 yeast inh: 13.5; TIM10 inh: 0.3; tim23-1 inh: 29.5

Results for CN(C)C(=O)CSc1nnc([C@H](Cc2c[nH]c3ccccc23)NC(=O)OC(C)(C)C)o1 ?
PfHsp90 set2: 13.5; tim10-1 inh: 14.1; NLRP3 yeast inh: 10.3; TIM10 inh: 0.9; tim23-1 inh: 11.4

How did O=C(CN1CCCc2ccccc21)Nc1ccc(F)cc1[N+](=O)[O-] do in these assays?
PfHsp90 set2: 2.8; tim10-1 inh: 6.3; NLRP3 yeast inh: 15.8; TIM10 inh: 8.1; tim23-1 inh: -6.1

What do the screens show for `N#C/C(=N\Nc1cccc2ccccc12)c1nnc2n1CCCCC2`?
PfHsp90 set2: 18.5; tim10-1 inh: 40.3*; NLRP3 yeast inh: 24.3; TIM10 inh: 8.8; tim23-1 inh: 14.9; tim10-1 confirm: 16.1

How did COc1ncc(-c2ccc3c(c2)S(=O)(=O)c2cccc(C(=O)O)c2C3=O)cn1 do in these assays?
PfHsp90 set2: 3.5; tim10-1 inh: 4.0; NLRP3 yeast inh: 11.7; TIM10 inh: 1.4; tim23-1 inh: -3.1

What do the screens show for `Cc1ccccc1NC(=S)NCc1ccc(Cl)cc1`?
PfHsp90 set2: -33.5; tim10-1 inh: 10.4; NLRP3 yeast inh: 27.4; TIM10 inh: 23.2; tim23-1 inh: 42.3

What do the screens show for `Cc1cc(-c2[nH]nc3c2C(c2ccsc2)C(C#N)=C(N)O3)c(C)s1` (stereo not given)?
PfHsp90 set2: -15.2; tim10-1 inh: 46.8*; NLRP3 yeast inh: 20.8; TIM10 inh: 31.7; tim23-1 inh: 42.6; tim10-1 confirm: 44.3*

Results for Cc1cc(/C=N/n2cnnc2)c(O)c([N+](=O)[O-])c1 ?
PfHsp90 set2: 3.6; tim10-1 inh: 7.6; NLRP3 yeast inh: 14.2; TIM10 inh: 13.2; tim23-1 inh: 14.1

What do the screens show for `NNc1nc2c(F)cc(F)cc2s1`?
PfHsp90 set2: -61.5; tim10-1 inh: 41.3*; NLRP3 yeast inh: 10.3; TIM10 inh: 26.4; tim23-1 inh: 45.3; tim10-1 confirm: 18.3
